High-throughput results from PubChem BioAssay.
S2 tox – viability counter-screen for ATXN expression inhibitors | S2 cells (HEK-293 line with an ATXN2-luciferase reporter) viability, CellTiter-Fluor protease fluorescence, 24 h | Potency, µM (doses to about 56.7 µM), most hits filed as cytotoxic | hit rate 0.49% among 400,000 | AID 651635; also: nearly all actives have a fitted effect of over 40% in size
HT1080 IDH1KD tx – kills HT-1080 cells with IDH1 knockdown. HT-1080 IDH1 knockdown viability, ATP luminescence, 48 h. Potency, µM (series often up to 46.1 µM), for the others: at the highest dose activity, negative = toxicity, hits mostly cytotoxic. hit rate 2% among 360,000. AID 686971;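 also: 0% = DMSO wells and -100% = cell-free medium wells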
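CellTiter-Glo luminescence after 48 h compound exposure at 37 degrees C of IDH1-knockdown HT-1080 cells in 5% FBS RPMI. %Activity scaled between DMSO wells and cell-free media wells, with curves fitted and assigned curve classes.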
KB-V1 MDR tox – KB-V1 MDR subline cytotoxicity. KB-V1 MDR cells viability, CellTiter-Glo, 72 h. Potency, µM (titrated, usually from 46.1 µM), hits mostly cytotoxic. hit rate 3.4% among 400,000. AID 1347076; also: % is scaled to controls: 0 for no effect and ±100 for the full control effect; nearly all actives have a fitted effect of over 60% in size
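Cytotoxicity toward P-gp-expressing KB-V1 cells was determined as loss of CellTiter-Glo luminescence after 72 h at 37 degrees C. Compounds were tested in quantitative HTS format across a concentration range, with curves fitted to normalized data.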
ATXN2 expr inh – inhibitors of ATXN2 expression | HEK-293 ATXN2-luciferase reporter, luminescence, 24 h | Potency, µM (doses to about 57 µM), for inactives: at the top dose activity change, negative = inhibition, actives largely listed as inhibitors | hit rate 0.72% among 360,000 | AID 1745845; also: % is scaled to controls: 0 for no effect and ±100 for the full control effect; nearly all actives have a fitted effect of over 55% in size
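ATXN2-luciferase reporter cells (luciferase flanked by upstream and downstream ATXN2 gene portions) were treated 24 h at 37 °C with compounds at up to 57 uM. SteadyGlo luminescence gave expression; GF-AFC fluorescence gave viability.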
HT1080NT lethal – kills 2HG-producing HT-1080-NT fibrosarcoma cells. HT-1080-NT fibrosarcoma viability, CellTiter-Glo ATP luminescence, 48 h. Potency, µM (series often up to 46.1 µM), for the others: top-dose activity, negative = less viability, actives largely listed as cytotoxic. hit rate 1.6% among 360,000. AID 686970;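 also: NT is the 2HG producing partner of a matched IDH1 knockdown line; 0% = DMSO-treated cells and -100% = media-only wells without cells; nearly all actives have a fitted effect of over 55% in size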
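Toxicity toward the 2HG-producing NT line was scored as %Activity, normalised to DMSO and no-cell wells, from CellTiter-Glo luminescence after 48 hours' treatment.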
KB-3-1 cytotox – kills parental KB-3-1 adenocarcinoma cells | hit rate 1.4% among 400,000 | KB-3-1 viability, CellTiter-Glo ATP luminescence, 72 h | Potency, µM (series often up to 46.1 µM), most hits filed as cytotoxic; also: % is scaled to controls: 0 for no effect and ±100 for the full control effect; nearly all actives have a fitted effect of over 60% in size
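Using CellTiter-Glo luminescence, growth of non-resistant KB-3-1 adenocarcinoma cells is assessed 72 h after pin-tool compound addition at 37 °C. Normalized responses across the concentration series yield fitted curves.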
The depositor's hits bear a star; i = inactive; u = inconclusive; x = no result shown; [ ] = remark or other dose. Most compounds without a hit are left out; they make up all but 6.2% or so of the library. Calls follow the shape of the dose curve; as a rule, active = well fitted curve in the direction sought with a large enough effect; inconclusive = small, poorly fitted or top-dose-only effect, or another doubt; inactive = no such curve, though single readings can be large; an effect the other way counts as inactive or inconclusive. Potency is read from the fitted curve at half-maximal effect.

SMILES | S2 tox | HT1080 IDH1KD tx | KB-V1 MDR tox | ATXN2 expr inh | HT1080NT lethal | KB-3-1 cytotox
O=[N+]([O-])c1ccccc1C=NNc1ccccc1 | i | u | i | 44% | u | i
COc1ccc2nc(C)cc(SCC(=O)Nc3c(C)cccc3C)c2c1 | i | 11% | u | -3% | 2% | i
COC(=O)CSC1=C(C#N)C(c2ccccc2)CC(=O)N1 (centres undefined) | i | -29% | 18µM* | -8% | u | u
COc1ccc(C)cc1N(C(=O)c1snc(C(N)=O)c1N)C(C(=O)NC1CCCCC1)c1ccc(C)o1 (centres undefined) | i | u | 21µM* | -6% | u | u
CCCCNC(=O)C1CCC(Cn2c(=O)c3sccc3n(Cc3ccccc3)c2=O)CC1 (centres undefined) | i | x | i | 5% | x | i
COc1cc(=O)n2c(c1C(=O)NCc1ccco1)CCN(Cc1ccc3ccccc3c1)CC2 | i | x | x | x | x | x
COc1cccc(CNC(=O)c2cnc(N3CCCCC3)c3ccccc23)c1 | x | x | i | x | x | i
Cc1c(-c2ccccc2)nc2ccccc2c1C(=O)NCc1cccs1 | i | -4% | 12µM* | -7% | -5% | i
CCCC1=C(C(=O)OCC)C(c2cccs2)n2ncnc2N1 (centres undefined) | x | 0% | u | x | 17% | i
Cn1c(=O)c(/C=C/c2ccc(F)cc2)nc2ccccc21 | x | -15% | u | 27% | -6% | u
COC(=O)c1cc2oc(C)cc2n1CC(=O)Nc1ccc(OC)c(OC)c1 | i | x | i | 14% | x | i
O=S(=O)(c1cccc2ccccc12)N1CCCCC1 | i | -1% | i | -6% | 4% | i
CC(=O)NCCNC(=O)CCCc1nnc2n(C)c(=O)c3sccc3n12 | i | x | u | 14% | x | i
O=C1c2ccccc2C(=O)N1c1ccc(O)cc1 | x | x | i | x | x | i
CC(C)C1N=C2c3ccccc3N=C(SCc3cc(=O)n4cc(Cl)ccc4n3)N2C1=O (centres undefined) | i | -8% | 23µM* | -6% | -6% | u
NC(=O)[C@@H]1CCCN1C(=O)CCN1Cc2ccccc2OC(c2ccccc2F)C1 (some centres undefined) | i | x | x | x | x | x
COc1ccc(OC)c(NC(=O)[C@H](CSCc2ccccc2)N2Cc3ccccc3C2=O)c1 | i | x | i | -5% | x | i
COc1cccc(C(=O)NCCS(=O)(=O)N(C)Cc2ccccc2)c1 | i | 14% | 18µM* | 11% | 6% | i
CCCNC(=O)c1cc2c(c(-c3cccc(-c4ccccc4F)c3)n1)[C@@H](CCO)N(C(=O)CC1CC1)C2 | u | u | 23µM* | u | u | u
CN(C(=O)Cn1nnc(-c2ccc(S(C)(=O)=O)cc2)n1)c1ccccc1 | i | x | i | 9% | x | i
O=[N+]([O-])c1ccc(NC(=S)NCc2ccc(F)cc2)cc1 | i | 23µM* | u | u | u | u
COc1ccc(CNc2nc3ccccc3n2Cc2ccc(C)cc2)cc1OC | i | 9% | 3.3µM* | -16% | -1% | i
CC(C)C1N=C2c3ccccc3N=C(SCC(=O)NCc3ccc(Cl)cc3)N2C1=O (centres undefined) | i | x | i | 1% | x | i
COC(=O)c1cn(C(=O)c2ccc(C)cc2C)c2ccccc12 | i | 6.5µM* | i | -19% | u | u
Cc1noc(C)c1C(=O)N1CCN(C(=O)c2sc3cc(Cl)ccc3c2Cl)CC1 | i | -3% | 23µM* | 1% | -5% | i
SMILES | S2 tox | HT1080 IDH1KD tx | KB-V1 MDR tox | ATXN2 expr inh | HT1080NT lethal | KB-3-1 cytotox
CCC(=O)N1CCN(c2ccc(NC(=O)c3ccc4c(c3)OCCO4)cc2)CC1 | i | u | i | 21% | -28% | i
CCOC(=O)c1scc(-c2ccc(C)cc2)c1S(=O)(=O)N1CCN(c2ccccc2)CC1 | i | x | i | -21% | x | i
COC(=O)[C@@]1(Cc2ccc(F)cc2)[C@H]2c3cc(C(=O)N(C)C)n(CCCNc4ncc(C(F)(F)F)cc4Cl)c3C[C@H]2CN1C(=O)c1ccccc1 | u | u | 18µM* | 0% | u | u
Cc1c(C(=O)N(Cc2ccco2)Cc2cccs2)oc2ccccc12 | u | 8% | 16µM* | -3% | 2% | i
Cc1ccc(N(CC(=O)Nc2ccc(F)c(Cl)c2)S(=O)(=O)c2c(C)noc2C)cc1 | i | u | 18µM* | -17% | u | u
O=C(/C=C/Nc1ccc(Oc2ccccc2Cl)cc1)c1ccco1 | i | u | u | 23% | u | 21µM*
CC(=O)/C(C#N)=C1\NC(=O)C(Cc2ccc(F)cc2)S1 (centres undefined) | i | -16% | i | 89% | -12% | u
Nc1ccc(/C=C/c2ccnc3ccccc23)cc1 | x | x | i | x | x | i
CCC(C)(Oc1ccc(C2(c3ccc(OC(C)(CC)C(=O)O)cc3)CCCCC2)cc1)C(=O)O (centres undefined) | i | x | x | 7% | x | x
CCCOc1ccc(F)cc1-c1cc(C(=O)NC(C)C)[nH]n1 | i | 0% | i | 5% | 11% | i
O=C(Nc1cccc(C(F)(F)F)c1)C1CCCN(S(=O)(=O)c2cccc3nsnc23)C1 (centres undefined) | i | x | i | -12% | x | i
Cc1cccc(-n2nnnc2SCn2nnc3ccccc3c2=O)c1 | i | -5% | 13µM* | 23% | 6% | i
CCc1c(C)nc2ncnn2c1N1CCCC(C(=O)NCc2cccs2)C1 (centres undefined) | i | 2% | 16µM* | 0% | -14% | u
COc1cccc(NC(=O)CN(C)C(=O)c2ccc(NC3CC3)c([N+](=O)[O-])c2)c1 | i | -6% | 7.3µM* | -2% | -3% | i
CCOc1ccc(-c2ccc(SCC(=O)Nc3nnc(CC)s3)nn2)cc1 | i | 2% | i | 9% | 8% | i
COc1ccc(NC(=O)CN(C)C(=O)c2cn(-c3ccccc3)nc2-c2ccc(OC)cc2)cc1 | i | -15% | i | x | -2% | i
O=c1cc(-c2c(F)c(F)c(F)c(F)c2F)oc2ccccc12 | u | u | i | 22µM* | u | i
COc1ccc(C(=O)NC(=S)N2CCCCC2)cc1 | i | 0.79µM* | i | 20% | 0.56µM* | i
Cc1nc(N2CCN(Cc3ccccc3)CC2)nc2c1C(=O)CCC2 | i | -2% | 18µM* | -7% | -2% | u
O=C(Nc1nnc(Cc2ccc(Cl)cc2)s1)C1CCN(C(=O)c2ccco2)CC1 | x | x | i | x | x | u
